Reference: PubChem BioAssay AID1159580 (chemical genetic matrix, 2015)
Several values for one entry are separate records, joined by “and”; a condition that tells them apart may be missing. Equal entries are not always repeated. Screen size: about 5,500 compounds; about 2,000 (36%) were called active. About 18% were inconclusive and are not listed. No stated cut-off is given here; in the data, active means normalized growth mostly below about 0.91 (no sharp cut-off); inconclusive means no clear call, values can overlap the other calls; inactive means mostly above about 0.92. Some of the results follow.

Assay: chemical genetic growth profiling, strain panel (AID 1159580);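 further: tested at 20 µM; growth read once vehicle control cultures reached saturation at 30 °C; 1 = growth at the plate median or of vehicle wells; lower values mean less growth of the strain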
Conditions: S. cerevisiae deletion strains, growth OD

Measured: normalized growth

CCN(CC)C(=O)c1cccc(C)c1
inactive: locus YAL013W, strain DEP1, hits give low values 1 | locus YAL021C, strain ccr4, hits give low values 1.03 | locus YAL026C, strain drs2, hits give low values 1.03 | locus YAL030W, strain snc1, hits give low values 1.04 | locus YBL061C, strain skt5, hits give low values 1.04 | locus YBR009C, strain hhf1, hits give low values 1.01 | locus YBR021W, strain FUR4, hits give low values 1.01 | locus YBR023C, strain chs3, hits give low values 1.03 | locus YBR171W, strain sec66, hits give low values 1.04 | locus YBR229C, strain ROT2, hits give low values 1.01 | locus YBR231C, strain swc5, hits give low values 1.05 | locus YBR279W, strain paf1, hits give low values 1.02 | locus YCL011C, strain gbp2, hits give low values 1.02 | locus YCL016C, strain dcc1, hits give low values 1.03 | locus YCL029C, strain bik1, hits give low values 0.992 | locus YCL069W, strain vba3, hits give low values 1.04 | locus YCR088W, strain abp1, hits give low values 1.04 | locus YDL005C, strain med2, hits give low values 1.03 | locus YDL035C, strain GPR1, hits give low values 1 | locus YDL040C, strain nat1, hits give low values 1.03 | locus YDL074C, strain BRE1, hits give low values 1.02 | locus YDL101C, strain DUN1, hits give low values 0.999 | locus YDL134C, strain PPH21, hits give low values 1.01 | locus YDL185W, strain tfp1, hits give low values 0.957 | locus YDL192W, strain arf1, hits give low values 0.996 | locus YDR001C, strain nth1, hits give low values 1.03 | locus YDR069C, strain doa4, hits give low values 1.02 | locus YDR101C, strain arx1, hits give low values 1 | locus YDR137W, strain rgp1, hits give low values 1.04 | locus YDR150W, strain NUM1, hits give low values 0.981 | locus YDR159W, strain sac3, hits give low values 1.05 | locus YDR162C, strain NBP2, hits give low values 0.972 | locus YDR195W, strain ref2 1.11 | locus YDR297W, strain sur2, hits give low values 1.03 | locus YDR318W, strain mcm21, hits give low values 1 | locus YDR334W, strain swr1, hits give low values 1.03 | locus YDR335W, strain msn5, hits give low values 1.03 | locus YDR388W, hits give low values 1.01 | locus YDR392W, strain spt3, hits give low values 1.05 | locus YDR502C, strain sam2, hits give low values 0.994 | locus YEL003W, strain gim4, hits give low values 1.02 | locus YEL037C, strain rad23, hits give low values 1.04 | locus YEL061C, strain CIN8 (second series), hits give low values 1.02 | locus YEL061C, strain CIN8, hits give low values 1.01 | locus YER015W, strain faa2, hits give low values 1.03 | locus YER016W, strain bim1, hits give low values 1.02 | locus YER110C, hits give low values 1.01 | locus YER111C, strain swi4, hits give low values 1.05 | locus YER155C, strain BEM2 (second series), hits give low values 1.07 | locus YER155C, strain BEM2, hits give low values 1.01 | locus YER167W, strain BCK2, hits give low values 1.03 | locus YFR010W, strain ubp6, hits give low values 1.03 | locus YGL078C, strain dbp3, hits give low values 0.997 | locus YGL086W, strain mad1, hits give low values 1 | locus YGL167C, strain pmr1, hits give low values 1.03 | locus YGL173C, strain kem1, hits give low values 1.01 | locus YGL227W, strain vid30, hits give low values 1.04 | locus YGL240W, strain doc1, hits give low values 1.03 | locus YGL248W, strain PDE1, hits give low values 1.01 | locus YGL253W, strain hxk2, hits give low values 1.02 | locus YGR078C, strain PAC10, hits give low values 0.98 | locus YGR135W, strain pre9, hits give low values 0.982 | locus YGR229C, strain SMI1, hits give low values 1.01 | locus YGR252W, strain gcn5, hits give low values 0.98 | locus YHR013C, strain ard1, hits give low values 1.1 | locus YHR027C, strain rpn1, hits give low values 1.02 | locus YHR030C, strain SLT2, hits give low values 1.01 and 0.932 | locus YHR079C, strain IRE1 (second series), hits give low values 1 | locus YHR079C, strain IRE1, hits give low values 0.977 | locus YHR094C, strain hxt1, hits give low values 0.997 | locus YHR129C, strain ARP1, hits give low values 1.02 | locus YHR142W, strain chs7, hits give low values 1.02 | locus YHR200W, strain rpn10, hits give low values 0.998 | locus YIL066C, strain RNR3, hits give low values 0.998 | locus YIL073C, strain SPO22, hits give low values 0.97 | locus YIL125W, strain kgd1, hits give low values 1 | locus YIR030C, strain dcg1, hits give low values 0.996 | locus YJL092W, strain hpr5, hits give low values 1.03 | locus YJL095W, strain BCK1 (second series), hits give low values 1.04 | locus YJL095W, strain BCK1, hits give low values 1.04 and 0.974 | locus YJL115W, strain asf1, hits give low values 1.06 | locus YJL129C, strain trk1, hits give low values 1.08 | locus YJL134W, strain LCB3, hits give low values 1 | locus YJL154C, strain vps35, hits give low values 1.03 | locus YJL164C, strain tpk1, hits give low values 1.02 | locus YJL166W, strain qcr8, hits give low values 1.02 | locus YJL168C, strain set2, hits give low values 1 | locus YJL187C, strain SWE1 (second series), hits give low values 0.994 | locus YJR043C, strain POL32, hits give low values 0.999 | locus YJR066W, strain TOR1, hits give low values 0.942 | locus YJR075W, strain HOC1, hits give low values 1.02
